PvdQ inh = blocks Pseudomonas aeruginosa PvdQ acylase activity | purified PvdQ acylase, fluorescence plate reader | inhibition, % at 10 µM | actives 0.063% (n = 340,000) | AID 488965; in the data active = inhibition above about 30%, passing the limit was not always enough; inconclusive = no clear call, values can overlap the other calls;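 also: 0% = vehicle neutral wells and 100% = reference inhibitor wells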
AI-2 QS mod = Vibrio harveyi AI-2 quorum sensing modulation; Vibrio harveyi JMH597 AI-2 luminescence/OD600 ratio, 9 h; stronger effect = lower value; strain lacks LuxN and CqsS sensors; 0 = neutral-control median; activity change, % at 7.5 µM; actives 0.4% (n = 300,000); AID 2094; in the data active = activity change below about -75%, passing the limit was not always enough; inconclusive = no clear call, values can overlap the other calls;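 also: luminescence divided by OD600 gain over 9 h not by final OD600 alone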
PDI turbidity = inhibitors of human protein disulfide isomerase; P07237; PDI insulin aggregation turbidity, A650, 90 min; inhibition, % at 10 µM; actives 0.052% (n = 350,000); AID 588391;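 active = mean inhibition across replicates of 30% or more, whatever share of single replicates reach that level; inconclusive = mean inhibition below 30% while every single replicate reaches 30%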
Target sequence (P07237 whole entry, looked up): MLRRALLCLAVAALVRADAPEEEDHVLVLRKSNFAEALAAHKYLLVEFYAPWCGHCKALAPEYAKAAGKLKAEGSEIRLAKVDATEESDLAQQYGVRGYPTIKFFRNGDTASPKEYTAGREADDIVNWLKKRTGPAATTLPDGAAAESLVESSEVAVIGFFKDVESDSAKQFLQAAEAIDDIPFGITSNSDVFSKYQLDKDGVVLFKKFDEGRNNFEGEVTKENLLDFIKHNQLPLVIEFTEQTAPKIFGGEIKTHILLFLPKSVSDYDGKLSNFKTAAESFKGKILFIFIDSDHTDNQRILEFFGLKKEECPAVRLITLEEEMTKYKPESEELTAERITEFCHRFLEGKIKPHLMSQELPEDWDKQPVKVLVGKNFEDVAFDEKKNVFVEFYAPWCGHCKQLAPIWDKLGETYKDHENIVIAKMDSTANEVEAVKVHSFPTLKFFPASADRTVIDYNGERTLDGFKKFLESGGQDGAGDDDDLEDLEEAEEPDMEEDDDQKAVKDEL
Vif imaging = blocks HIV Vif function. HEK293T cells, Vif self-association by quenched fluorescence, imaging, 24 h. inhibition, % at 7.49 µM. actives 0.35% (n = 340,000). AID 602346; in the data active = inhibition above about 50%, passing the limit was not always enough; inconclusive = no clear call, values can overlap the other calls; inactive = below about 31%
ERp5 inh = blocks human ERp5 reductase activity on insulin | ERp5 insulin aggregation, absorbance 650 nm, 90 min | inhibition, % at 9.99 µM | actives 0.05% (n = 350,000);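 active = mean replicate inhibition above about 25%, with every replicate also reaching it, limit read from the data, passing the limit was not always enough; inconclusive = only one of those two criteria met; inactive = neither criterion met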
JMH597 growth = retest Vibrio harveyi JMH597 growth inhibition | shares compounds with AI-2 QS mod | OD600 absorbance, 9 h; lacks LuxN and CqsS sensors | growth inhibition, % at 7.5 µM | actives 1% (n = 750) | AID 2726;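 active = every replicate shows growth inhibition above 50%; inconclusive = at least half, but not all, replicates pass that cutoff; inactive = fewer than half of replicates pass it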
BB721 lum counter = retest counter-screen: luminescence loss in constitutive-on quorum sensing strain BB721; AID 2727; Vibrio harveyi BB721 luminescence, 9 h; shares compounds with AI-2 QS mod; actives 95% (n = 750); inhibition, % at 7.5 µM;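 active = inhibition above about 80% in every replicate, not just on average, limit read from the data; inconclusive = at least half of replicates past the limit, but not all; inactive = fewer than half of replicates past the limit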
BB721 growth = retest Vibrio harveyi BB721 growth inhibition | OD600 absorbance, 9 h | actives 3% (n = 750) | growth inhibition, % at 7.5 µM | AID 2728 | shares compounds with AI-2 QS mod;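 active = every replicate shows growth inhibition above 50%; inconclusive = at least half but not all replicates above 50% inhibition; inactive = under half of replicates above 50% inhibition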
AI-2 QS JMH597 = Vibrio harveyi AI-2 signaling luminescence modulation – JMH597 strain, confirmation; shares compounds with AI-2 QS mod; inhibition, % at 7.5 µM; AID 2736; Vibrio harveyi JMH597 AI-2 quorum sensing luminescence, 9 h; luxN and CqsS knockout, AI-2 only; actives 97% (n = 750);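 active = every replicate shows more than 75% inhibition of signal versus neutral control wells; inconclusive = half to three quarters of replicates exceed 75% inhibition; inactive = fewer than half of replicates exceed 75% inhibition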
The depositor's hits bear a star; ? = inconclusive; · = no result shown. Sampled rows, rich in hits. Any-hit rate of the full collection: about 0.64%.

SMILES	PvdQ inh	AI-2 QS mod	PDI turbidity	Vif imaging	ERp5 inh	JMH597 growth	BB721 lum counter	BB721 growth	AI-2 QS JMH597
C[C@@H]1CN([C@@H](C)CO)C(=O)Cc2cc(NC(=O)c3ccncc3)ccc2O[C@@H]1CN(C)S(=O)(=O)c1cn(C)cn1	·	·	·	·	2	·	·	·	·
COC(=O)[C@H]1COC(c2ccc(OCCCO)cc2)=N1	·	·	·	·	-7	·	·	·	·
C[C@@H]1CN([C@H](C)CO)S(=O)(=O)c2ccc(C3=CCCCC3)cc2O[C@H]1CN(C)Cc1cccc(C(=O)O)c1	·	·	·	·	-2	·	·	·	·
CC(=O)Nc1ccc(NC(=O)CCc2ccc(C)o2)cc1	-18	13	-1	6	2	·	·	·	·
O=C(NCc1ccc(Cl)cc1)Nc1ccc(F)cc1	-11	?	-8	-9	5	-19	96*	-8	96*
Cc1cccc(Oc2coc3cc(O)ccc3c2=O)c1	-6	-87*	-6	-11	3	26	98*	44	98*
c1ccc(OCCSc2nc3ccccc3o2)cc1	13	-80*	-5	-1	·	27	94*	7	96*
CO[C@H]1CN(C)C(=O)c2ccc(NS(C)(=O)=O)cc2OC[C@@H](C)N(CC2CCCCC2)C[C@H]1C	·	·	·	·	2	·	·	·	·
O=C(NCc1cccs1)Nc1ccc(Cl)cc1	-8	?	-2	23	·	34	94*	60*	91*
CCC(=O)N[C@@H]1CC[C@H](CCn2cc(C3CC3)nn2)O[C@@H]1CO	·	·	·	·	1	·	·	·	·
CN1CC(=O)N(CC(=O)Nc2cc(Cl)cc(Cl)c2)C1=O	4	-94*	-5	7	3	-10	98*	17	99*
COc1ccc(CNC(=O)Nc2cccc(Cl)c2)cc1	-14	-94*	-3	2	·	0	97*	14	98*
Cc1noc(C)c1NC(=O)N(C)C[C@H]1Oc2c(NC(=O)Nc3ccc(F)cc3)cccc2C(=O)N([C@H](C)CO)C[C@@H]1C	·	·	·	·	8	·	·	·	·
c1ccc(CNc2nc(-c3cccnc3)cs2)cc1	10	-83*	-2	0	-15	22	94*	12	97*
C[C@@H]1CN([C@H](C)CO)C(=O)c2cccc(NC(=O)CCCCCC(=O)Nc3ccccc3N)c2O[C@@H]1CN(C)Cc1ccc(Cl)c(Cl)c1	·	·	·	·	-6	·	·	·	·
Cc1noc(C)c1NC(=O)N(C)C[C@H]1Oc2ccc(NC(=O)c3ccncc3)cc2CC(=O)N([C@@H](C)CO)C[C@@H]1C	·	·	·	·	0	·	·	·	·
COc1ccc(CC(=O)O/N=C(\N)c2ccc(C)cc2)cc1	0	-89*	-1	28	8	-35	96*	-56	97*
O=c1c(Cl)c(Cl)cnn1Cc1nnc(-c2ccc(Cl)cc2)o1	-6	-91*	6	6	4	-23	98*	22	99*
COc1ccc(-c2coc3cc(OC)ccc3c2=O)cc1	6	·	·	2	-2	·	·	·	·
CC1(c2ccccc2)NC(=O)N(CC(=O)Nc2cccc(C#N)c2)C1=O (stereo not given)	-13	-95*	2	·	·	-21	97*	-3	98*
CC(=O)Nc1ccc(S(=O)(=O)Nc2ccc3c(c2)OCCO3)cc1Cl	6	-97*	7	-16	1	5	99*	-35	100*
O=C1NC[C@H](Cc2ccccc2)N(C[C@H]2CCCN2C[C@H](Cc2ccccc2)N2C[C@H](Cc3ccc(O)cc3)N(CC3CCCCCC3)C(=O)C2=O)C1=O	-22	·	?	·	-1	·	·	·	·
CC(=O)NC/C(C)=N\Nc1ccc([N+](=O)[O-])cc1	3	-86*	-1	1	·	13	96*	55*	96*
CCN(CC)S(=O)(=O)c1ccc(Oc2cccc(C(C)=O)c2)nc1	-10	-85*	7	·	·	2	95*	-8	96*
CNC[C@H]1Oc2ccc(NC(=O)Cc3ccccc3)cc2CC(=O)N([C@H](C)CO)C[C@H]1C	·	·	·	·	-1	·	·	·	·
SMILES	PvdQ inh	AI-2 QS mod	PDI turbidity	Vif imaging	ERp5 inh	JMH597 growth	BB721 lum counter	BB721 growth	AI-2 QS JMH597
CCOC(=O)Oc1ccc2c(=O)c(Oc3cccc(C)c3)coc2c1	5	-85*	-7	2	-4	75*	97*	?	97*
Cc1ccc(CNC(=O)Nc2cccs2)cc1	-5	-82*	-21	·	·	15	95*	25	95*
Cc1noc(C)c1CSCC(=O)Nc1nc2ccccc2s1	-15	2	-2	·	1	·	·	·	·
C[C@@H]1CCCCO[C@H](CN(C)S(C)(=O)=O)[C@@H](C)CN([C@@H](C)CO)C(=O)c2cc(NS(=O)(=O)c3ccccc3)ccc2O1	·	·	·	·	6	·	·	·	·
O=C(COc1ccccc1)Nc1ccc(S(=O)(=O)NCc2ccco2)cc1	-1	-97*	25	-3	·	13	100*	-57	100*
O=C1COc2ccc(C(=O)COC(=O)Cc3ccccc3F)cc2N1	-8	-83*	5	-8	4	3	88*	0	91*
N#Cc1cccc(NC(=O)CN2C(=O)NC3(CCCCCC3)C2=O)c1	-13	·	-7	20	2	·	·	·	·
COCC#Cc1cnc2c(c1)C(=O)N([C@H](C)CO)C[C@H](C)[C@H](CN(C)S(=O)(=O)c1cn(C)cn1)O2	·	·	·	·	-1	·	·	·	·
O=C(/C=C/c1ccccc1Cl)Nc1ccccc1	-5	-48	9	-9	4	·	·	·	·
Cc1nn(Cc2ccc(Cl)cc2)c(C)c1NC(=O)c1c(-c2ccccc2)noc1C	-9	-80*	6	-10	·	1	93*	-8	94*
CCN(c1ccccc1)S(=O)(=O)c1ccc(Oc2ccccc2C(C)=O)nc1	-12	·	2	-5	-2	·	·	·	·
C[C@@H]1CCCCO[C@H](CN(C)C(=O)C2CCCCC2)[C@H](C)CN([C@H](C)CO)C(=O)c2cc(NC(=O)NC3CCCCC3)ccc2O1	·	·	·	·	0	·	·	·	·
O=C(NCCN1CCOCC1)c1ccc(Cl)c([N+](=O)[O-])c1	-8	?	1	-4	6	4	-6	-16	5
Fc1ccc(-c2nnn(Cc3nc4ccccc4s3)n2)cc1	2	-90*	-3	-7	·	22	98*	25	98*
CC1(C)CC2CC(C)(CN2C(=O)COC(=O)c2cccc([N+](=O)[O-])c2)C1 (stereo not given)	-15	·	-5	-1	-8	·	·	·	·
Oc1ccc(Br)cc1CNc1cnc2ccccc2c1	-36	-97*	-4	-2	1	19	99*	6	100*
Cc1c(NC(=O)C(C)OC(=O)c2cc(Cl)nc(Cl)c2)c(=O)n(-c2ccccc2)n1C (stereo not given)	-7	6	0	-6	-1	·	·	·	·
O=C(CC1CC1)N1CC2(C1)[C@H](c1ccccc1)[C@@H](CO)N2CC1CCOCC1	·	·	·	·	3	·	·	·	·
COC(=O)c1cccc(NC(=S)NCc2ccc(Cl)cc2)c1	-19	-83*	11	1	·	-24	90*	3	92*
COc1ccc(S(=O)(=O)c2nnn(-c3cccc(Cl)c3)c2N)cc1	-2	?	-6	-5	-3	1	99*	-70	100*
